# PubChem BioAssay (NCATS)
# Several values for one entry are separate records, joined by “and”; a condition that tells them apart may be missing. Identical values can stand only once. Inconclusive results are not listed. A call without a number means that no potency is given here. Unmarked numbers belong to inactive results. Activity calls are given as the source filed them. Unless noted, calls come from the whole dose curve; as a rule, active = well fitted curve in the direction sought with a large enough effect; inconclusive = small, poorly fitted or top-dose-only effect, or another doubt; inactive = no such curve, though single readings can be large; an effect the other way counts as inactive or inconclusive.
# What was measured:
# [1] = molecular target: Protein phosphatase 1D (Homo sapiens) (UniProt O15297); assay: Rhodamine-PBP qHTS Assay for Modulators of WT P53-Induced Phosphatase 1 (WIP1) (AID 1347425)
# Method in brief: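 5 nM WIP1 + 10 uM Rh-PBP, 50 mM Tris pH 7.5, 30 mM MgCl2, 1 mM TCEP, 0.1 mM EGTA, BSA; cpds pinned, 1 hr RT; + 10 uM phosphopeptide; fluorescence 1-min reads x 11 min; delta = f1 - f0.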
# [2] = Primary qHTS for inhibitors of La Crosse Virus (LACV) - induced cell death in SH-SY5Y cells (AID 1508616);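 note: top concentration of the series differs between compounds; higher means more rescue of cells from virus-induced death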
# Method in brief: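 Protection against LACV-induced cell death is scored in SH-SY5Y cells exposed to compounds and virus (0.01 MOI) for 6 days. Data normalized to virus-infected DMSO wells and virus-free DMSO wells.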
# [3] = molecular target: Calcium and integrin-binding protein 1 (Homo sapiens) (UniProt Q99828); assay: Primary qHTS for Identification of Calcium Integrin Binding Protein 1 (CIB1) Competitor (AID 1508620);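 note: GST tagged CIB1 binding a fluorescein labelled alphaIIb integrin peptide tracer; top concentration of the series differs between compounds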
# Method in brief: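 Fluorescence polarization competition: CIB1-GST (1 uM final) preincubated with compound 15 min at room temperature, then FITC-labeled alphaIIb peptide (100 nM final) added for another 15 min. Polarization read at Ex 480/Em 540.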
# [4] = Primary qHTS for small molecule stabilizers of the endoplasmic reticulum resident proteome: Secreted ER Calcium Modulated Protein (SERCaMP) assay (AID 1508630)
# Method in brief: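 GLuc-SERCaMP-expressing SH-SY5Y cells, pretreated 16 h with compound, are challenged with thapsigargin to empty ER calcium stores; after 4 h, coelenterazine is added directly to the medium and luminescence is imaged.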
# [5] = A High-Content qHTS Against Drug Library for the Identification of Small Molecules that Inhibit DYT1 Early Onset Primary Dystonia-Associated Cell Pathology (AID 1645839; calls by dose curve; note: potency is the fitted concentration of half-maximal effect; for % pathology change, negative = correction: series mostly up to about 46 µM)
# Method in brief: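 Readout: %pathology, the punctate EGFP-TorsinA distribution from imaging, as the primary channel and cell count as the toxicity counterscreen. HEK293 Flp-In cells expressing delE TorsinA were induced with tetracycline and treated with compound for 48 h.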
# [6] = molecular target: Cytochrome P450 2C9 (Homo sapiens) (UniProt P11712); assay: Cytochrome P450 family 2 subfamily C member 9 (CYP2C9) small molecule antagonists: luciferase biochemical (cell-free) qHTS assay (AID 1645842; active = well fitted curve in the direction sought with a large enough effect in the repeat runs; an effect the other way counts as inactive or inconclusive; note: nearly all actives have a fitted effect of over 55% in size; note: potency is the fitted concentration of half-maximal effect; for activity change, negative = inhibition: series mostly up to about 57 µM)
# Method in brief: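 Luminescence, after 20 min with luciferin detection reagent, reflected CYP2C9 turnover during a 1 h NADPH-driven reaction at 37C. Enzyme-substrate mix contained 0.4% bovine serum albumin and was preincubated with compound 10 min at room temperature.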
# [7] = Primary qHTS for inhibitors of nuclear receptor binding SET domain protein 2 (NSD2) in an isogenic RCH-ACV NSD2 p.E1099K mutant (9B) (AID 1645876); note: nearly all actives have a fitted effect of over 70% in size; note: potency is the fitted concentration of half-maximal effect
# [8] = Primary qHTS for inhibitors of nuclear receptor binding SET domain protein 2 (NSD2) in an RCH-ACV wild type WT cells (2C) (AID 1645877); note: nearly all actives have a fitted effect of over 70% in size; note: potency is the fitted concentration of half-maximal effect
# [9] = molecular target: Protein phosphatase 1D (Homo sapiens) (UniProt O15297); assay: RapidFire Mass Spectrometry qHTS Assay for Modulators of WT P53-Induced Phosphatase 1 (WIP1) (AID 1347424);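 note: amount of dephosphorylated VEPPL-S-QETFS peptide product formed by WIP1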; note: potency is the fitted concentration of half-maximal effect; for activity change, negative = inhibition: series mostly up to about 63 µM
# Method in brief: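 WIP1 (10 nM final) was preincubated 1 h at room temperature with compounds in Tris-HCl pH 7.5, 30 mM MgCl2, TCEP, EGTA, BSA; 2 uM VEPPL-pS-QETFS phosphopeptide was added for 5 min, quenched with formic acid, and dephosphorylated product quantified by RapidFire MS.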
# [10] = molecular target: Rap guanine nucleotide exchange factor 3 (Homo sapiens) (UniProt O95398); assay: Confirmatory qHTS for antagonist of cAMP-regulated guanine nucleotide exchange factor 3 (EPAC1) (AID 1645880); note: potency is the fitted concentration of half-maximal effect; nearly all actives have a fitted effect of over 55% in size
# Method in brief: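 Nucleotide exchange uses 100 nM EPAC1, 250 nM RAP1B-BODIPY-GDP and 50 uM GDP, with compounds in a concentration-titration series. After 5 min at room temperature, fluorescence (480 nm ex/540 nm em) is read every 5 min for 30 min. Data are normalized to control ATA and DMSO.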
# [11] = molecular target: Cytochrome P450 2D6 (Homo sapiens) (UniProt P10635); assay: Cytochrome P450 family 2 subfamily D member 6 (CYP2D6) small molecule antagonists: luciferase biochemical (cell-free) qHTS assay (AID 1645840; active = well fitted curve in the direction sought with a large enough effect in the repeat runs; an effect the other way counts as inactive or inconclusive; note: nearly all actives have a fitted effect of over 55% in size; note: potency is the fitted concentration of half-maximal effect; for activity change, negative = inhibition: series mostly up to about 57 µM)
# Method in brief: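 P450-Glo luminescent screen: recombinant CYP2D6 enzyme–proluciferin substrate mix preincubated with compound 10 min at room temperature, then NADPH regeneration added for 1 h at room temperature. Detection reagent added for 20 min; luciferin light read as relative luminescence units.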
# [12] = molecular target: Cytochrome P450 3A4 (Homo sapiens) (UniProt P08684); assay: Cytochrome P450 family 3 subfamily A member 4 (CYP3A4) small molecule antagonists: luciferase qHTS assay (AID 1645841; active = well fitted curve in the direction sought with a large enough effect in the repeat runs; an effect the other way counts as inactive or inconclusive; note: nearly all actives have a fitted effect of over 45% in size)
# Method in brief: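 P450-Glo CYP3A4 enzyme with proluciferin substrate was preincubated with DMSO-dissolved compounds for 10 min at room temperature. NADPH regeneration solution started a 1 h reaction. Detection reagent stopped it, and luminescence was read after 20 min.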
# Calcium and integrin-binding protein 1 (Homo sapiens), sequence (Q99828 whole entry, looked up): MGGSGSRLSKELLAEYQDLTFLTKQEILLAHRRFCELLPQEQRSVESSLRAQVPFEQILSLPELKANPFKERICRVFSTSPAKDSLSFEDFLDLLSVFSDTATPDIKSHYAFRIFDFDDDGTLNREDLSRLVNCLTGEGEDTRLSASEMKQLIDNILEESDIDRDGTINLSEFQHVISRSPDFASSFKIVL
# Cytochrome P450 2C9 (Homo sapiens), sequence (P11712 whole entry, looked up): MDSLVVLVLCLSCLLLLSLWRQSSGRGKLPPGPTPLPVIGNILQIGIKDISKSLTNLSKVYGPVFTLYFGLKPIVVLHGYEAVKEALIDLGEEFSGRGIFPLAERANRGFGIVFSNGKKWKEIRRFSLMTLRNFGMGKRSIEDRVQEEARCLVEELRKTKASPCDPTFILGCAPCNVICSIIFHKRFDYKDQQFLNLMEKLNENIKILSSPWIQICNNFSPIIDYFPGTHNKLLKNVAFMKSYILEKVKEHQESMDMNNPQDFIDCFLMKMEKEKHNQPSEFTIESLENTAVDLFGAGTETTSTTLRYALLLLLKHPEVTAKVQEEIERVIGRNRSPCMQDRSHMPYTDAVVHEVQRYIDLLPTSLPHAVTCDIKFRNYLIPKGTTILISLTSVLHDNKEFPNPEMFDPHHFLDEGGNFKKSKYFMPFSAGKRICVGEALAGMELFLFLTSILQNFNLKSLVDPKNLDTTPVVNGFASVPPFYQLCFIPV
# Protein phosphatase 1D (Homo sapiens), sequence (O15297 whole entry, looked up): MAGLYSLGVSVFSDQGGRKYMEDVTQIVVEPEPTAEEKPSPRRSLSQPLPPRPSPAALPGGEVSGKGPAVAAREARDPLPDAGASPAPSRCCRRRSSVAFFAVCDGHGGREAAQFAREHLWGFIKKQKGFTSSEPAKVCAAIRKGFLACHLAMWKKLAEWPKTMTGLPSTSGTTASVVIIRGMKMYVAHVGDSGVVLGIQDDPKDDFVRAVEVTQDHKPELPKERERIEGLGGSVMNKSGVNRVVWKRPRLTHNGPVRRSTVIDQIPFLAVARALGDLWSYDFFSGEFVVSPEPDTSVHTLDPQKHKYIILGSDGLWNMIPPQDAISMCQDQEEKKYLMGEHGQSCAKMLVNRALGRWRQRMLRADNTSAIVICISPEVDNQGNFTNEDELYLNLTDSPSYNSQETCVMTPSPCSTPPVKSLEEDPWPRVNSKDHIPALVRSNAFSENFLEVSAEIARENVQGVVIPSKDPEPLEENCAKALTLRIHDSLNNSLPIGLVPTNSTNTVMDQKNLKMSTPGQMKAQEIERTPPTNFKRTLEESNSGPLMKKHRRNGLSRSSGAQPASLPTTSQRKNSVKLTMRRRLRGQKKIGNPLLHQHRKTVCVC
# Cytochrome P450 2D6 (Homo sapiens), sequence (P10635 whole entry, looked up): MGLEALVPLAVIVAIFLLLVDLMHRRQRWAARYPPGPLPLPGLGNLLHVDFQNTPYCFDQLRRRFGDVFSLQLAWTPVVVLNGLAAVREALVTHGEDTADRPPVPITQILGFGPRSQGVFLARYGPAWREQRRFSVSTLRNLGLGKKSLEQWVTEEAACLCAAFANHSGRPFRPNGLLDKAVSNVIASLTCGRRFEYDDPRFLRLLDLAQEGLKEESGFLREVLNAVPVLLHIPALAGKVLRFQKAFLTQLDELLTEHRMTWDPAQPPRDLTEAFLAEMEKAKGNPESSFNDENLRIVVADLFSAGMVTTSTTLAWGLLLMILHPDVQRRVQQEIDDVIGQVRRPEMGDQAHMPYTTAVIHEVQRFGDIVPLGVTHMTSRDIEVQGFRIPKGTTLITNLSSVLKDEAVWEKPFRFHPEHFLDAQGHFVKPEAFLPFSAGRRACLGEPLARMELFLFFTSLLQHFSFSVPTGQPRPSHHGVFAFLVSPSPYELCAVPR
# Rap guanine nucleotide exchange factor 3 (Homo sapiens), sequence (O95398 whole entry, looked up): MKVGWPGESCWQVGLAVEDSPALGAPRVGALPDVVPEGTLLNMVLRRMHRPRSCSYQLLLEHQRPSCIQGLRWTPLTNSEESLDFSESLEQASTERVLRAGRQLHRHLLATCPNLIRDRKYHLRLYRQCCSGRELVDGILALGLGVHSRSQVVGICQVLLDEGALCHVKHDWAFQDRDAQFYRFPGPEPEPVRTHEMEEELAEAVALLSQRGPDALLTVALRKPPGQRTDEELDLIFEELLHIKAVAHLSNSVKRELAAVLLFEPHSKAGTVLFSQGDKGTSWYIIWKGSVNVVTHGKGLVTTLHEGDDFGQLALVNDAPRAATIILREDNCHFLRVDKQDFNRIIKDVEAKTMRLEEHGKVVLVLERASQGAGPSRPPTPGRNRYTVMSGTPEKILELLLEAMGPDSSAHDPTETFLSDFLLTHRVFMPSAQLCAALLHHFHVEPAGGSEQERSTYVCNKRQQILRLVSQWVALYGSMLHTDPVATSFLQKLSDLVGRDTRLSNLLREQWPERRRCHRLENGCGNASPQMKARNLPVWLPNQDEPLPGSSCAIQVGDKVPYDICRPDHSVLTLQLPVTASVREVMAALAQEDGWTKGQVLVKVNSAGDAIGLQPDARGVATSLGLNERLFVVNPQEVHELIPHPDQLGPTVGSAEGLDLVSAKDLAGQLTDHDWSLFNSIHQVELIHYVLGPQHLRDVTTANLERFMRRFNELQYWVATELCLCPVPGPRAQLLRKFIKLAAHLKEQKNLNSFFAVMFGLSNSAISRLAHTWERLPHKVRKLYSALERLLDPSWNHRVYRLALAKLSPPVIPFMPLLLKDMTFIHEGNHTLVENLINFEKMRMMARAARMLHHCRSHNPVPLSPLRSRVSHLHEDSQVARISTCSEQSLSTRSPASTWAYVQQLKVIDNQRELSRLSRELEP
# Cytochrome P450 3A4 (Homo sapiens), sequence (P08684 whole entry, looked up): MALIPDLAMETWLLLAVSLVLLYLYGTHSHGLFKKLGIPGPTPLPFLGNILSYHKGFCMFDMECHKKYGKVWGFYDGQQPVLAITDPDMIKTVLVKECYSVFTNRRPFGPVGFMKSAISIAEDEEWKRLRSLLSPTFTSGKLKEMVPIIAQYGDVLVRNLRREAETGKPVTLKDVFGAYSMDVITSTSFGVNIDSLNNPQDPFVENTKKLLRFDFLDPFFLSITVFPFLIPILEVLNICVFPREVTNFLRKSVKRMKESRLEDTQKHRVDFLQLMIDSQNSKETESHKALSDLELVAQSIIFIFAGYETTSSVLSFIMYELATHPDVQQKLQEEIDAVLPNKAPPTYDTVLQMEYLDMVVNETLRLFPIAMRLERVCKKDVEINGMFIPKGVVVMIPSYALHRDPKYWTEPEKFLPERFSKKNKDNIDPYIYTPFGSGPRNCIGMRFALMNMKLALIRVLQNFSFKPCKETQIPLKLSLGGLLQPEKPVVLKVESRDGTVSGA
compound,measurement,setting,value
CC(=O)Nc1ncc([N+](=O)[O-])s1,outcome,[1],inactive
same,outcome,[2],inactive
same,Potency,[3],inactive
same,Potency,[4],inactive
same,Potency,[5],inactive
same,Potency,[6],inactive
same,Potency,[7],inactive
same,Potency,[8],inactive
CCc1oc2ccccc2c1C(=O)c1cc(Br)c(O)c(Br)c1,Potency,[9],6.31 µM (active)
same,outcome,[2],inactive
same,Potency,[4],inactive
same,Potency,[10],39.5 µM (active) and 39.8 µM (active)
CC(=O)Oc1ccc(C)cc1,Potency,[9],inactive
same,outcome,[2],inactive
same,Potency,[3],inactive
same,Potency,[5],inactive
same,Potency,[11],inactive
same,Potency,[6],inactive
same,Potency,[7],inactive
same,Potency,[8],inactive
O=C(O)C1(C(=O)O)CCC1.[NH2-].[NH2-].[Pt+2],Potency,[9],11.2 µM (active)
same,outcome,[2],inactive
same,Potency,[5],inactive
same,Potency,[11],19.5 µM (active)
same,Potency,[12],inactive
CCCCCCCCCCCCCCCC(=O)O,Potency,[9],inactive
same,outcome,[2],inactive
same,Potency,[5],inactive
same,Potency,[11],inactive
same,Potency,[6],inactive
same,Potency,[7],inactive
same,Potency,[8],inactive
CCN1/C(=C/C=C/c2sc3ccccc3[n+]2CC)Sc2ccccc21,outcome,[1],inactive
same,outcome,[2],inactive
same,Potency,[3],inactive
same,Potency,[4],inactive
same,Potency,[5],11.2 µM (active)
same,Potency,[11],2.13 µM (active)
same,Potency,[6],9.52 µM (active)
O=C1[C@H](CC[C@H](O)c2ccc(F)cc2)[C@@H](c2ccc(O)cc2)N1c1ccc(F)cc1,Potency,[9],inactive
same,outcome,[2],inactive
same,Potency,[3],inactive
same,Potency,[6],6.92 µM (active) and 9.52 µM (active)
same,Potency,[7],23 µM (active)
CC[C@H](c1ccc(O)cc1)[C@@H](CC)c1ccc(O)cc1,outcome,[2],inactive
same,Potency,[3],inactive
same,Potency,[4],inactive
same,Potency,[7],11.9 µM (active)
same,Potency,[8],8.41 µM (active)
Oc1c(Cl)cc(Cl)c(Cl)c1Cc1c(O)c(Cl)cc(Cl)c1Cl,Potency,[9],8.91 µM (active)
same,outcome,[2],inactive
same,Potency,[4],inactive
same,Potency,[11],13.8 µM (active)
same,Potency,[6],1.55 µM (active)
same,Potency,[7],5.96 µM (active)
same,Potency,[8],5.96 µM (active)
Cc1ccc(S(=O)(=O)NC(=O)NC2CCCC2)cc1,Potency,[9],inactive
same,outcome,[2],inactive
same,Potency,[3],inactive
same,Potency,[5],inactive
same,Potency,[11],inactive
same,Potency,[6],inactive
same,Potency,[7],inactive
same,Potency,[8],inactive
N=C(N)N1CCc2ccccc2C1,"activity change, negative = inhibition",[9],-1.79% [at 6.17 µM]
same,activity change,[2],-3.22% [at 0.431 µM]
same,"activity change, negative = inhibition",[4],-7.52% [at 3.88 µM]
same,"% pathology change, negative = correction",[5],0.596% [at 4.63 µM]
same,"activity change, negative = inhibition",[6],12.1% [at 4.83 µM]
same,"activity change, negative = viability loss",[7],-4.68% [at 4.96 µM]
same,"activity change, negative = cell killing",[8],-10.2% [at 4.96 µM]
C[N+]1(C)CCC(=C(c2ccccc2)c2ccccc2)CC1,Potency,[9],inactive
same,outcome,[2],inactive
same,Potency,[4],inactive
same,Potency,[5],inactive
same,Potency,[6],inactive
C#C[C@]1(OC(C)=O)CC[C@H]2[C@@H]3CCC4=C/C(=N/O)CC[C@@H]4[C@H]3CC[C@@]21CC,outcome,[1],inactive
same,outcome,[2],inactive
same,Potency,[3],inactive
same,Potency,[4],inactive
same,Potency,[11],2.68 µM (active)
same,Potency,[6],952 nM (active) and 7.76 µM (active)
O=C(Nc1ncc([N+](=O)[O-])s1)c1cccs1,outcome,[2],inactive
same,Potency,[3],inactive
same,Potency,[5],inactive
same,Potency,[6],9.77 µM (active)
